{
  "source": "PubChem BioAssay (Tox21)",
  "note": "Records with an inconclusive call do not appear. Entries that show only a call come without a potency. Values without a mark were called inactive. Active and inactive are the calls of the source. Calls follow the shape of the dose curve; as a rule, active = well fitted cell-killing curve with a large enough effect in the repeat runs; inconclusive = weak or mixed curves, or effect the other way; inactive = flat fitted curve, though single readings scatter.",
  "data": [
    {"assay": "qHTS assay to identify small molecule antagonists of the retinoid acid receptor (RAR) signaling pathway - cell viability counter screen (AID 1159551); also: nearly all actives have a fitted effect of over 35% in size", "details": "C3RL4 cells viability, ATP luminescence (CellTiter-Glo), 6 h; series mostly up to 92.4 µM", "outline": "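C3RL4 cells were seeded overnight at 37 C, then treated with compounds plus 1 uM (final) retinol for 6 h at 37 C. Viability was read as ATP by CellTiter-Glo luminescence after 30 min at room temperature.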", "values": [
      {"smiles": "CCCCOC(=O)CCS", "Potency": "inactive"},
      {"smiles": "CC(=N\\O)/C(C)=N/O", "Potency": "inactive"},
      {"smiles": "CC#N", "Potency": "inactive"},
      {"smiles": "Oc1cc(O)c(Cl)cc1Cl", "Potency": "inactive"},
      {"smiles": "CC1(C)O[C@@H]2C[C@H]3[C@@H]4CCC5=CC(=O)C=C[C@]5(C)[C@H]4[C@@H](O)C[C@]3(C)[C@]2(C(=O)CO)O1", "Potency": "inactive"},
      {"smiles": "CO[C@H]1C=CO[C@@]2(C)Oc3c(C)c(O)c4c(O)c(c5c(c4c3C2=O)=NC2(CCN(CC(C)C)CC2)N=5)NC(=O)/C(C)=C\\C=C/[C@H](C)[C@H](O)[C@@H](C)[C@@H](O)[C@@H](C)[C@H](OC(C)=O)[C@@H]1C", "Potency": "inactive"},
      {"smiles": "CC(=O)CC(c1ccc([N+](=O)[O-])cc1)c1c(O)c2ccccc2oc1=O", "note": "(stereo unspecified)", "Potency": "inactive"},
      {"smiles": "CC(=O)Nc1ccc(N)cc1", "Potency": "inactive"},
      {"smiles": "CCCCC(CC)COC(=O)COc1ccc(Cl)cc1C", "note": "(stereo unspecified)", "Potency": "inactive"},
      {"smiles": "CCC(C)=O", "Potency": "inactive"},
      {"smiles": "C1COCO1", "Potency": "inactive"},
      {"smiles": "Brc1cc(-c2ccc(Br)c(Br)c2Br)cc(Br)c1Br", "Potency": "inactive"},
      {"smiles": "O=S(=O)(c1ccccc1)c1ccc(Cl)cc1", "Potency": "inactive"},
      {"smiles": "CN1CCCN=C1/C=C/c1cccs1", "Potency": "inactive"},
      {"smiles": "CC1CN(c2cc3c(cc2F)c(=O)c(C(=O)O)cn3-c2ccc(F)cc2F)CCN1", "note": "(stereo unspecified)", "activity change, negative = cytotoxicity": "0.772% [at 8.39 µM]"},
      {"smiles": "CCCCCCCC/C=C\\CCCCCCCC(=O)OC", "Potency": "inactive"},
      {"smiles": "CCC1(C)CC(=O)NC1=O", "note": "(stereo unspecified)", "Potency": "inactive"},
      {"smiles": "O=C(CCCN1CCC(O)(c2ccc(Br)cc2)CC1)c1ccc(F)cc1", "Potency": "inactive"},
      {"smiles": "O=C(O)c1snc(Cl)c1Cl", "Potency": "inactive"},
      {"smiles": "Cc1ccccc1N1C(=O)c2cc(S(N)(=O)=O)c(Cl)cc2NC1C", "note": "(stereo unspecified)", "Potency": "inactive"},
      {"smiles": "Cc1cc(C(=C2C=CC(=Nc3ccc(S(=O)(=O)O)cc3S(=O)(=O)O)C=C2)c2ccc(Nc3ccc(S(=O)(=O)O)cc3)cc2)ccc1N", "Potency": "inactive"}
    ]}
  ]
}
